The text below walks through data of PubChem BioAssay AID1117319 (Southern Research Institute, 2015).

The structures appear in SMILES notation. Out of some 260,000 compounds screened, about 1,500 (0.58%) were called active. Roughly 5% stayed inconclusive and do not appear here. Not all results are given here. Entries with a potency or affinity are not part of this list. Values without a mark were called inactive.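 Rule for the calls: active = inhibition above a set limit at one or more doses, reproduced on every date tested; inconclusive = results disagree between test dates, or hit never tested in dose response; inactive = the rest.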

This test addresses Virion infectivity factor (Human immunodeficiency virus type 1 group M subtype B (isolate BH10)) + Virion infectivity factor (Human immunodeficiency virus type 1 group M subtype B (isolate BRU/LAI)) + Virion infectivity factor (Human immunodeficiency virus type 1 group M subtype B (isolate PCV12)) + Virion infectivity factor (Human immunodeficiency virus type 1 group M subtype B (isolate HXB2)) + DNA dC->dU-editing enzyme APOBEC-3G (Homo sapiens) (UniProt P69720+P69721+P69722+P69723+Q9HC16). The experiment in a line: HIV-1 Vif–A3G interaction blockers – biochemical, TR-FRET, GST-Vif 1-94, biotin-A3G peptide, dose response retest, primary screen (AID 1117319).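 Note: Vif residues 1-94 fused to GST binding biotinylated APOBEC3G peptide 110-148; 0% = full assay without inhibitor and 100% = GST in place of GST-Vif.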 To be noted: TR-FRET GST-Vif / biotin-A3G peptide binding; stronger effect = higher value.
The inhibition is the relative decrease from the control value, in per cent. In the case of `Cc1cc(C)c2c(N)c(C(=O)N3CCc4ccccc4C3)sc2n1`, the inhibition was 2.97%.
`O=C(CSc1ccccc1C(=O)O)NC12CC3CC(CC(C3)C1)C2`: the inhibition is -8.39%.
In the case of `COC(=O)C1=C(C)OC(N)=C(C#N)C1c1ccsc1` (centres undefined) it was -0.64%.
The same measure for `Cc1ccc(/C=C/C(=O)Nc2ccncc2)o1`: 26.1%; for `Cc1cnc(NC(=O)/C=C/c2ccc(Br)o2)s1`: 20.7%; for `O=C(/C=C/c1ccc(F)cc1)Nc1cccc(S(=O)(=O)N2CCOCC2)c1`: -3.16%.
`Cc1ccc(/C=C/C(=O)Nc2ccc(S(N)(=O)=O)cc2)o1`: the inhibition was 5.06%.
On to `Cc1ccc(/C=C/C(=O)Nc2nnc(C)s2)o1`, for which the inhibition was 30.1%.
For the molecule `COc1ccc(NC(=O)/C=C/c2ccc(C)o2)cc1S(=O)(=O)N1CCOCC1`, the inhibition was 22.6%.
For the molecule `Cc1cc(-c2nnc(CCC(=O)N3CCN(Cc4cccc(F)c4)CC3)o2)c(C)o1`, the inhibition was -7.15%.
The same measure for `COc1ccc(OC)c(CN2CCN(C(=O)c3cccs3)CC2)c1`: 1.09%; for `COc1ccc(Oc2nc(-c3cccnc3)nc3ccccc23)cc1`: -18.5%; for `CCC(OC(=O)c1nsc(Cl)c1Cl)C(=O)NC(C)(C)CC` (centres undefined): -6.48%.
The same measure for `CC(NC(=O)c1cccc(S(=O)(=O)N2CCN(Cc3ccccc3)CC2)c1)c1ccc(Cl)cc1` (centres undefined): 3.65%; for `CCOC(=O)c1cn2nc(Oc3ccc(NC(C)=O)cc3)ccc2n1`: -0.1%.
In the case of `CC(NC(=O)c1ccc2nc(Cc3cccc(Cl)c3)oc2c1)c1ccncn1` (centres undefined) it was 0.5%; in that of `CN(C)C(=O)CCc1ccc2c3c([nH]c2c1)[C@]1(CCC2CCCC2)[C@@H](C(=O)N2CCOCC2)C[C@H](CC(=O)NCCC2=CCCCC2)C(=O)N1CC3`, 4.07%.
In the case of `CCOc1ncccc1C(=O)OCC(=O)NC1CCCCCC1`, the inhibition was -6.35%.
The same measure for `Cc1cc(S(=O)(=O)Nc2ncnc3sccc23)ccc1F`: 1.05%; for `CCOC(=O)C(C)/C(C)=N/NC(=O)CCC(=O)Nc1cc(C)ccc1C` (centres undefined): 3.1%.
With `CCOC(=O)c1nn(-c2ccccc2C)c(=O)c(C#N)c1C`, the inhibition was 12.1%.
`CCOC(=O)c1nc(C)n(-c2ccc(Cl)cc2Cl)n1`: the inhibition was 23.2%.
With `O=C(Oc1c(-c2ccccc2)oc2ccccc2c1=O)c1ccccc1`, the inhibition is -7.08%.
In the case of `COc1ccc(-c2c3c([nH]c(=S)c2C#N)CCC3)cc1` it was -9.25%; in that of `N#Cc1c(-c2cccnc2)c2c([nH]c1=S)CCCC2`, 28.4%.
In the case of `COc1ccc(OC)c(-c2c3c([nH]c(=S)c2C#N)CCCC3)c1` it was -14.3%; in that of `N#Cc1c(-c2ccc(Cl)cc2)c2c([nH]c1=S)CCCC2`, -9.58%; in that of `Cc1ccc(-c2c(C(=O)Nc3ccccc3C)c(C)[nH]c(=S)c2C#N)o1`, 17.8%.
The same measure for `Cc1ccccc1NC(=O)c1c(C)[nH]c(=S)c(C#N)c1-c1ccc(Cl)cc1`: -0.84%.
Regarding `CC(=O)OC1CC[C@@]2(C)C(CCC3C2CC(=O)[C@@]2(C)C3CC3CC(C)=CC(=O)C32)C1` (some centres undefined), the inhibition was -1.09%.
Consider `CC(Oc1ccccc1F)C(=O)NNC(=O)CCS(=O)(=O)c1ccccc1Cl` (centres undefined), for which the inhibition is 3.79%.
Turning to `CC1CC(C)(C)NC(=S)N1CCC(=O)N1CCc2ccccc2C1` (centres undefined), the inhibition was -8.29%.
The same measure for `CC1(C)C(=O)NCCN1C(=O)CCC(=O)O`: -4.36%.
With `Cc1ccc(CNC(=O)C2CC3Cn4c(nc5cc6ccccc6cc54)C3N2C)o1` (centres undefined), the inhibition was 5.41%.
The same measure for `O=C(CSc1ccc(-c2nc3ccccc3[nH]2)cn1)Nc1ccc(S(=O)(=O)N2CCCC2)cc1`: -5.26%; for `O=C(CSc1nnc(NC(=O)c2cccc(Cl)c2)s1)NCC1CCCO1` (centres undefined): 3.82%.
The same measure for `CCOc1cc(N2CCOCC2)c(OCC)cc1NC(=O)COc1ccc2ccc(=O)oc2c1`: -0.33%; for `COc1ccccc1C(c1nnnn1Cc1ccco1)N1CCN(c2cccc(C)c2C)CC1` (centres undefined): 25.8%; for `O=C(c1cc(COc2ccc3ncccc3c2)on1)N1CCC[C@H]1CO`: 1.67%.
In the case of `COC(=O)C1CCCCN1C(=O)c1cc(COc2cccc3cccnc23)on1` (centres undefined) it was 4.07%; in that of `COc1cccc(CNC(=O)CCCN2C(=O)C(c3ccccc3)Oc3cccnc32)c1OC` (centres undefined), -2.88%.
On to `CCOC(=O)C1=C(C)N(C2CCCCC2)C(=O)C1`, for which the inhibition was -5.38%.
The same measure for `COC(=O)/C(C(C)=O)=C(/C=C/C=C/N(C)C)N(C)C`: 16.1%.
For the molecule `COC(=O)\C(C(C)=O)=C(/C=C/C=C/N(C)C)N(C)C`, the inhibition was 27.9%.
For the molecule `COCCNC(=O)c1cc(-c2ccncc2)nc2ccc(S(=O)(=O)N3CCOCC3)cc12`, the inhibition is -13.5%.
In the case of `CC1(C)[C@@H](O)CC[C@]2(C)[C@H]3C(=O)C=C4[C@@H]5C[C@@](C)(C(=O)O)CC[C@]5(C)CC[C@@]4(C)[C@]3(C)CC[C@@H]12` it was 27.5%; in that of `Cc1ccc([C@H]2C(C#N)=C(N)Oc3cc(C)oc(=O)c32)o1`, 1.59%.
Regarding `Cc1ccc(C2C(C#N)=C(N)Oc3cc(C)oc(=O)c32)o1` (centres undefined), the inhibition is -6.32%.
In the case of `CCCCCC(=O)NNC1CC(=O)N(c2ccccc2)C1=O` (centres undefined), the inhibition is -9.34%.
In the case of `C[C@H](N)c1nnc(SCc2ccc(Cl)cc2Cl)o1` it was 1.96%; in that of `CCN1C(C)=C(C)S/C1=C1\SC(=S)N(N)C1=O`, 7%; in that of `Cn1cc(/C=N/NC(=O)c2cc3cc(Br)ccc3o2)c2ccccc21`, -7.92%.
As for `O=C(O)Cn1cc(/C=N/NC(=O)c2cc3cc(Br)ccc3o2)c2ccccc21`, the inhibition was 0.84%.
In the case of `COc1ccc(Cl)cc1C(=O)NNC(=O)CSc1nnc2ccccn12`, the inhibition is -2.97%.
On to `O=C(/C=N/O)Nc1cccnc1`, for which the inhibition was 28.5%.
The same measure for `COC(=O)/C=C/C(=O)Nc1cccnc1`: 15.1%.
Consider `COc1c(OC(C)=O)ccc(/C=C/c2ccc3cccc(OCc4ccccc4)c3n2)c1[N+](=O)[O-]`, for which the inhibition was 5.7%.
Take `CCOc1c(OC(C)=O)ccc(/C=C/c2ccc3cccc(OC)c3n2)c1[N+](=O)[O-]`: the inhibition is 21.2%.
The same measure for `O=C(CSCC(=O)c1ccccc1)Nc1ccccc1Cl`: -5.7%; for `COc1ccc(C(=O)Nc2cccc(-c3nnc(-c4ccco4)o3)c2)cc1`: -0.63%; for `S=C(NCCN1CCOCC1)N/N=C/c1ccccc1`: 0.06%.
The same measure for `Oc1ccc(/C=N/NC(=S)NCCN2CCOCC2)c(O)c1`: 24.1%; for `CC(=O)NCCOc1ccc(C(=O)O)cc1`: -5.42%.
In the case of `CCCCOC(=O)n1c(=O)oc2ccc(S(=O)(=O)N3CCCCC3)cc21` it was -5.83%; in that of `O=C(O)c1cc([N+](=O)[O-])cc2ccccc12`, -6.07%; in that of `O=[N+]([O-])c1cc(-c2ccccc2)cc([N+](=O)[O-])c1O`, -4.83%.
On to `Cc1cc(Cl)c2oc(C(=O)N3CCN(c4cnccn4)CC3)c(C)c2c1`, for which the inhibition was 2.03%.
As to `O=C(Cc1ccccc1)NC(Nc1cccc2ccccc12)C(Cl)(Cl)Cl` (centres undefined), the inhibition was -5.91%.
With `CC(C)(C)NC(NC(=O)Cc1ccccc1)C(Cl)(Cl)Cl` (centres undefined), the inhibition is 2.28%.
Regarding `CN(CCC1CCOCC1)C(=O)C1CCC(=O)N(CCc2ccc(Cl)cc2)C1` (centres undefined), the inhibition was -0.45%.
The same measure for `CN1/C(=C\C=Nc2ccc3ccccc3c2)C(C)(C)c2ccccc21`: 15.9%.
As for `CN1/C(=C\C=Nc2ccccc2)C(C)(C)c2ccccc21`, the inhibition is 13.4%.
Take `Cc1nc2ccccc2nc1-c1ccc([N+](=O)[O-])cc1`: the inhibition was 3.82%.
In the case of `COc1cc2c3c(c1OC)C1(C=CC(=O)C=C1)CC3N(C(=O)c1ccccc1)CC2` (centres undefined), the inhibition is 16.3%.
With `COc1cc2c3c(c1OC)C1(C=CC(=O)C=C1)CC3N(C(C)=O)CC2` (centres undefined), the inhibition is 25.2%.
For `O=S(=O)(Nc1ccccc1)c1ccc(-c2cnc(C3CC3)o2)cc1`, the inhibition was 5.89%.
Take `COc1cccc(=O)c2c(C)n(CC(=O)c3ccccc3)c(C)c12`: the inhibition was 19.6%.
In the case of `COc1cccc(-n2c(C)c3c(OC)cccc(=O)c3c2C)c1` it was 31.7%.
In the case of `CCOc1ccccc1N1C(=O)c2ccc(C(=O)O)cc2C1=O` it was -5.01%; in that of `CCOc1ccccc1OCC(=O)O`, 2.95%; in that of `CCOc1cccc2cc(C(C)=O)oc12`, -1.92%.
The same measure for `CCOc1ccc2c(C)c(C)c(=O)oc2c1OCC`: -2.36%; for `CCOc1ccccc1N1CCN(Cc2ccco2)CC1`: 0.19%.
Regarding `COC(=O)c1c(C(=O)OC)c(C)n(Cc2ccco2)c1C`, the inhibition is 1.05%.
In the case of `CCN(CC(=O)Nc1c(F)cccc1F)C(=O)c1ccc2c(c1)OCCO2` it was 8.86%; in that of `CCOc1ccc(CN(C)C(=O)CCc2ccc(S(=O)(=O)N3CCCCCC3)cc2)cc1`, -5.71%; in that of `CNC(=O)c1c(NC(=O)CS(=O)(=O)c2ccccc2)sc(C)c1C`, 2.6%.
In the case of `OC1CCCN(C(=S)Nc2ccc(SC(F)F)cc2)C1` (centres undefined) it was 21.9%.
In the case of `Cc1ccc(NC(=O)CSc2nc(=O)n(CCN(C)C)c3c2CCCC3)cc1Cl` it was -8.42%.
Consider `COC(=O)c1cc2occc2n1CC(=O)N(C)C1CCCCC1`, for which the inhibition is 15.2%.
`CN1CCN(c2cc(N3CCc4ccccc4C3)c(F)cc2[N+](=O)[O-])CC1`: the inhibition is -1.87%.
In the case of `COc1ccc(Br)c(C(=O)NNC(=O)c2ccc(NS(=O)(=O)c3cccs3)cc2)c1`, the inhibition was 2.76%.
The same measure for `C(C#CCN1CCOCC1)#CCN1CCOCC1`: 5.57%; for `CCc1ccccc1Nc1nc(N)nc(CSc2nnnn2C)n1`: 0.07%.
